The values below come from PubChem BioAssay (NCI).

Some test systems named below: NCI-H23 lung; NCI-H226 lung; NCI-H322M lung; HOP-62 NSCLC; NCI-H460 lung; NCI-H522 lung; A549/ATCC NSCLC; 786-0 renal; COLO 205 colon; DU-145 prostate; K-562 leukemia; MALME-3M melanoma; MDA-MB-231 breast; SF-268 CNS; SF-295 CNS; SF-539 CNS; UACC-257 melanoma; HCT-15 colon; RXF 393 renal; M14 melanoma.
Common to all, as to assay: NCI-60 one-dose screen, 48 h (100 = growth as untreated, 0 = no growth, -100 = all killed)
Conditions in all cases: 10 µM unless noted

Each structure is given as a SMILES string. The panel holds about 83,000 compounds, 20% with a hit somewhere; the sample as a whole holds those more often.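 For each line, cells grew in 96-well plates with the test compound present at a single concentration for 48 hours.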 Values without a mark were called inactive. Calls of active or inactive are those of the source. Rule for the calls: active = growth percent below 10; inactive = the rest.

Turning to `COc1ccc(/C=C2\COc3ccc(O)c(O)c3C2=O)cc1OC`, the growth is 41% with NCI-H23 lung; 46.6% with NCI-H226 lung; 48.9% in the test with NCI-H322M lung; 11.6% in the test on HOP-62 NSCLC; 1.26% (active) in the test on NCI-H460 lung; -55.5% (active) with NCI-H522 lung. Besides, the growth in the test with A549/ATCC NSCLC is 31.7%; in the test on 786-0 renal, -17.8% (active); in the test with COLO 205 colon, 55.6%; in the test with DU-145 prostate, 6.44% (active); in the test with K-562 leukemia, 0.0834% (active); with MALME-3M melanoma it was -57.4% (active). The growth with MDA-MB-231 breast is -2.32% (active); in the test on SF-268 CNS, 9.74% (active); with SF-295 CNS, 72.2%; in the test on SF-539 CNS it was -55.4% (active); with UACC-257 melanoma, 31.4%; with HCT-15 colon, -39.4% (active).
With `COC(=O)CC1=C(C)/C(=C/c2[nH]c(-c3ccc[nH]3)cc2OC)N=C1C`, the growth in the test with NCI-H23 lung was 6.26% (active); with NCI-H226 lung, 24.6%; in the test on NCI-H322M lung, 18.2%; with HOP-62 NSCLC, -10.9% (active); with NCI-H460 lung, 4.72% (active); in the test on NCI-H522 lung, -74.8% (active). The growth in the test with A549/ATCC NSCLC was 9.1% (active); with 786-0 renal, -2.31% (active); in the test with COLO 205 colon it was 9.09% (active); in the test with DU-145 prostate, 24.2%; with K-562 leukemia, -23.6% (active); with MDA-MB-231 breast it was -14.3% (active). Moreover, the growth in the test on RXF 393 renal was 8.29% (active); in the test on SF-268 CNS it was 22.7%; in the test with SF-295 CNS, -46.6% (active); with SF-539 CNS, -4.76% (active); with UACC-257 melanoma, -8.53% (active); in the test with M14 melanoma it was 7.46% (active). For the same compound, the growth with HCT-15 colon is 3.06% (active).
As to `Cc1nn(-c2ccccc2)c2nc(Cl)c(/C=C/C(=O)c3ccccc3)c(-c3ccccc3)c12`, the growth was 102% with NCI-H23 lung; 89.7% in the test with NCI-H226 lung; 105% with NCI-H322M lung; 114% with HOP-62 NSCLC; 106% in the test with NCI-H460 lung; 89.9% with NCI-H522 lung. For the same compound, the growth in the test with A549/ATCC NSCLC is 110%; in the test with 786-0 renal, 106%; in the test with COLO 205 colon, 121%; with DU-145 prostate, 115%; in the test on MALME-3M melanoma, 101%; with MDA-MB-231 breast, 111%. Further, the growth in the test with RXF 393 renal was 103%; in the test with SF-268 CNS, 106%; in the test on SF-295 CNS, 105%; with UACC-257 melanoma, 114%; in the test with M14 melanoma it was 90.1%; in the test with HCT-15 colon, 101%.
As for `COc1ccc2nc(NC(=O)c3cc(-c4ccc(F)cc4)n4nc(-c5ccccc5)cc4n3)sc2c1`, the growth in the test with NCI-H23 lung was 53.6%; in the test with NCI-H226 lung, 84%; in the test on NCI-H322M lung, 82.8%; with HOP-62 NSCLC, 61.4%; with NCI-H460 lung, 79.2%; with NCI-H522 lung, 95.8%. Further, the growth in the test with A549/ATCC NSCLC was 77.1%; in the test on 786-0 renal it was 90.8%; in the test with COLO 205 colon it was 76.3%; in the test with DU-145 prostate, 78.1%; in the test with K-562 leukemia it was 93.5%; with MDA-MB-231 breast it was 72.8%. In addition, the growth in the test with RXF 393 renal is 118%; in the test on SF-295 CNS, 61.6%; in the test with SF-539 CNS it was 66.6%; in the test with UACC-257 melanoma it was 80%; in the test with M14 melanoma, 81.9%.
As for `COc1cc2c(C#N)n3c(c2cc1OC)C(=O)C(c1ccccc1)Oc1ccccc1-3` (configuration not stated), the growth in the test on NCI-H23 lung was 20.5%; in the test with NCI-H226 lung, 21.8%; in the test with NCI-H322M lung, 85.5%; in the test on HOP-62 NSCLC, 53.8%; with NCI-H460 lung, 66.9%; with NCI-H522 lung, -32.4% (active). For the same compound, the growth in the test with A549/ATCC NSCLC was 11.5%; in the test with 786-0 renal, 48.5%; in the test on COLO 205 colon it was 80.3%; in the test with DU-145 prostate, 72.8%; with K-562 leukemia it was 29.7%; with MDA-MB-231 breast, 64.1%. For the same compound, the growth in the test with SF-268 CNS is 43%; with SF-295 CNS, 28.4%; in the test with SF-539 CNS, 83.5%; with UACC-257 melanoma it was 89.3%; in the test on M14 melanoma it was 44.7%; in the test on HCT-15 colon, 31.5%.
`O=C(/C=C/c1ccc(Cl)cc1)c1ccccc1`: the growth in the test on NCI-H23 lung was 109%; with NCI-H226 lung, 91%; in the test with NCI-H322M lung, 92.2%; in the test with HOP-62 NSCLC, 115%; in the test with NCI-H460 lung, 107%; with NCI-H522 lung, 81.1%. Also, the growth was 88.9% with A549/ATCC NSCLC; 93.7% with 786-0 renal; 120% in the test with COLO 205 colon; 106% with DU-145 prostate; 66.6% in the test with K-562 leukemia; 119% in the test on MDA-MB-231 breast. The growth with SF-268 CNS was 102%; in the test on SF-295 CNS it was 94.3%; with SF-539 CNS, 103%; in the test on UACC-257 melanoma, 102%; in the test on M14 melanoma, 100%; in the test on HCT-15 colon, 75.4%.
On to `Cc1nn(-c2ccc(Cl)cc2)c2nc3c(nc12)C(=O)c1ccccc1-3`, for which the growth was 61.7% in the test with NCI-H23 lung; 32.5% with NCI-H226 lung; 63.1% in the test with NCI-H322M lung; 51.7% with HOP-62 NSCLC; 12.6% with NCI-H460 lung; 60.7% with NCI-H522 lung. In addition, the growth was 55.8% with A549/ATCC NSCLC; 56.8% in the test on 786-0 renal; 95.2% with COLO 205 colon; 77.8% in the test with DU-145 prostate; 84.7% with MALME-3M melanoma; 52.7% in the test on MDA-MB-231 breast. In addition, the growth is 45.4% in the test with RXF 393 renal; 72.4% with SF-268 CNS; 36.4% in the test with SF-295 CNS; 91.5% in the test on UACC-257 melanoma; 70.5% in the test with M14 melanoma; 98.5% with HCT-15 colon.
For the compound `COc1cc(/C=C/C(=O)c2c(-c3ccc(Cl)cc3)nc3sc(C)nn23)cc(OC)c1OC`, the growth in the test with NCI-H23 lung was 84.3%; with NCI-H226 lung it was 68.3%; in the test with NCI-H322M lung, 87.5%; in the test with HOP-62 NSCLC, 98.8%; in the test on NCI-H460 lung it was 97.2%; in the test on NCI-H522 lung, -20.1% (active). Moreover, the growth in the test on A549/ATCC NSCLC is 83.8%; in the test with 786-0 renal it was 81.4%; with COLO 205 colon, 100%; with DU-145 prostate, 90.2%; with K-562 leukemia, 31.1%; in the test with MDA-MB-231 breast, 72.2%. In addition, the growth in the test on SF-268 CNS is 88.6%; in the test with SF-295 CNS it was 76.2%; in the test on SF-539 CNS, 95.8%; in the test on UACC-257 melanoma, 81.9%; in the test with M14 melanoma it was 75.8%.
For the compound `CN1C(=O)C(=Cc2cn(Cc3ccccc3)c3ccc(Br)cc23)C(=O)N(C)C1=O`, the growth was 105% in the test on NCI-H23 lung; 32.3% in the test with NCI-H226 lung; 93.8% in the test on NCI-H322M lung; 85.8% in the test with HOP-62 NSCLC; 35.1% in the test with NCI-H460 lung; 94.4% with NCI-H522 lung. Also, the growth in the test with A549/ATCC NSCLC is 88.5%; in the test with 786-0 renal, 98.2%; with COLO 205 colon, 89.6%; in the test with DU-145 prostate, 97.1%; in the test on MALME-3M melanoma it was 113%; with MDA-MB-231 breast, 105%. Besides, the growth is 57.6% in the test with RXF 393 renal; 96.7% in the test on SF-268 CNS; 75.8% with SF-295 CNS; 97.5% in the test on SF-539 CNS; 99.1% in the test with UACC-257 melanoma; 99.8% in the test on M14 melanoma. Besides, in the test on HCT-15 colon, the growth was 95.4%.
